# Data: PubChem BioAssay AID2685 (National Center for Advancing Translational Sciences (NCATS), 2010)
# Screen size: about 320,000 compounds; about 2,100 (0.66%) were called active. Another 53% or so got no clear call; they are omitted. Calls come from the whole dose curve; as a rule, active = well fitted inhibition curve with a large enough effect in the signal ratio, with a control signal flat (not every such curve was filed as active); inconclusive = small, poorly fitted or top-dose-only effect, or effect the other way, or a change in a side signal; inactive = flat fitted curve, though single readings scatter; the % refers to the signal ratio. The full list was thinned out, with actives kept by preference.
# Assay: qHTS Assay for Lipid Storage Modulators in Drosophila S3 Cells;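 for cell number change: cells counted by Cell Tracker Red CMTPX staining in the red channel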; for lipid storage change, negative = inhibition: % is set by controls: 0 for no effect and ±100 for the full control effect
# Settings: BODIPY lipid droplet fluorescence, 18-24 h, cells fed with added oleic acid; cell number change: measured here: cell count max response; series mostly up to 46.1 µM; lipid storage change, negative = inhibition: at the top concentration
# In short: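 Laser-scanning cytometry quantifies lipid droplet accumulation (500–530 nm total intensity; droplet/cell object ratio) in oleic acid-fed (400 uM added) Drosophila S3 cells treated with a concentration series. 20 uM Triacsin C defined 100% inhibition.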
# Potency is the fitted concentration of half-maximal effect.
SMILES,"lipid storage change, negative = inhibition",cell number change [%],Potency,outcome
CC(=O)N1N=C(c2c(-c3ccccc3)c3cc(C)ccc3[nH]c2=O)CC1c1ccco1 (centres undefined),21.2% (inactive),–,–,–
O=C(Cn1cccc1C(=O)c1ccccc1)NCCc1ccccc1,–,–,–,inactive
Cc1cc(OCC(=O)NCc2nc(-c3ccccc3)no2)c(C)cc1Br,7.66% (inactive),8.52,–,–
COC(=O)/C=C1\SC(=NC(=O)c2cccc(Cl)c2)NC1=O,-25.1% (inactive),-23.4,–,–
C=CCOc1ccc(/C=N/N2C(=O)C(CC(=O)Nc3ccc(F)cc3F)SC2=NC)cc1 (centres undefined),–,23,18.4 µM (active),–
O=C(OCC(=O)N1CCN(c2ccccc2)CC1)c1ccco1,–,-17.5,23.1 µM (active),–
COc1cc(C(=O)NC(c2ccccc2)c2ccccc2)cc(Cl)c1OC,-11.7% (inactive),14.2,–,–
CCNC(=O)NC(=O)C(C)OC(=O)CCCc1nc2ccccc2s1 (centres undefined),8.8% (inactive),2.05,–,–
CCc1nc(SCC(=O)NCc2ccccc2)c2c(=O)n(C)c(=O)n(C)c2n1,25.2% (inactive),–,–,–
CCCC(O)(CCC)C(=O)NN(C(=O)CCl)c1cccc(C)c1,–,-4.84,20.6 µM (active),–
CCOc1ccc2oc(C(=O)OCC(=O)NC(=O)NC)c(C)c2c1,–,-6.07,–,inactive
O=C(Nc1ccccc1)c1ccc(S(=O)(=O)N2CCCCC2)cc1,1.31% (inactive),-9.41,–,–
N#Cc1ccccc1S(=O)(=O)N1CCN(C(=O)C2CCC2)CC1,14.4% (inactive),17.3,–,–
CCc1nn(CCCC(=O)NCc2ccco2)c(=O)c2cc3occc3n12,–,-6.49,–,inactive
NC(=O)c1nsc(C(=O)N(CC(=O)NC2CCCC2)c2cnc3ccccc3c2)c1N,-11% (inactive),-18,–,–
CC1CCN(C(=O)c2[nH]cnc2C(=O)N[C@@H](CCCCNC(=O)OC(C)(C)C)C(=O)OC(C)(C)C)CC1,–,-11.2,–,inactive
O=S(=O)(c1ccccc1)c1nnn2c1nc(NC1CCN(Cc3ccccc3)CC1)c1ccccc12,9.25% (inactive),0.895,–,–
N/C(=N\OC(=O)c1cccc2ccccc12)c1ccncc1,23.4% (inactive),1.71,–,–
CC(=O)N1CCCc2cc(S(=O)(=O)Nc3ccc(C)cc3C)ccc21,-5.87% (inactive),19.8,–,–
CCCn1c(C)cc(C(=O)COc2ccc(S(=O)(=O)N(CC)CC)cc2[N+](=O)[O-])c1C,–,-12.5,25.9 µM (active),–
O=C(NCCc1ccccc1)/C(=C\c1ccc([N+](=O)[O-])cc1)NC(=O)c1ccco1,–,–,–,inactive
COc1ccc(C(=O)OCC(=O)Nc2cc(C)c(C)cc2[N+](=O)[O-])cc1,19.5% (inactive),-12.7,–,–

SMILES,"lipid storage change, negative = inhibition",cell number change [%],Potency,outcome
O=C(/C=C/Nc1ccc(Br)cn1)c1cccc(OC(F)F)c1,0.169% (inactive),16.6,–,–
NC(=NCc1ccco1)NC(=O)c1ccccc1,–,21.8,20.6 µM (active),–
CC1=C(C(=O)N(C)C)C(c2ccc(Cl)c(Cl)c2)NC(=O)N1 (centres undefined),–,-24.5,3.66 µM (active),–
Cn1nc(C(=O)NNC(=O)C(CCC(N)=O)NS(=O)(=O)c2ccc(Cl)cc2)c2ccccc2c1=O (centres undefined),6.87% (inactive),15.9,–,–
C=CCn1c(COc2cc(C)ccc2C(C)C)nnc1SCC(=O)c1c(N)n(C)c(=O)n(C)c1=O,18.2% (inactive),25.2,–,–
Cc1cc(C(=O)N2CCCC(C(=O)c3ccc4ccccc4c3)C2)nn1C (centres undefined),1.31% (inactive),11.4,–,–
CC(C)(C)N(Cc1ccccc1)C(=O)COC(=O)CNS(=O)(=O)c1ccc2ccccc2c1,4.49% (inactive),-5.96,–,–
Cc1cc(C)c(NC(=O)CN2C(=O)CC(C)S(=O)(=O)c3ccccc32)c(C)c1 (centres undefined),–,13.7,–,inactive
O=C(Cc1ccccc1)NCC(=O)OCC(=O)c1cccc([N+](=O)[O-])c1,-0.459% (inactive),9.41,–,–
CCCC(=O)Nc1ccc2oc(=O)ccc2c1,-2.96% (inactive),-4.63,–,–
CCN1CCN(S(=O)(=O)c2cccc3nsnc23)CC1,-15.7% (inactive),-12.7,–,–
Cc1cc(OCC(=O)Nc2ccccn2)c2c(C)c(C)c(=O)oc2c1,–,-10.4,7.31 µM (active),–
O=C(O)C1CCCN1C(=O)Oc1ccccc1 (centres undefined),–,0.79,23.1 µM (active),–
CC(C)NC(=O)c1ccc2c(c1)N(CC(=O)NC1CCCCC1)C(=O)C(C)(C)O2,-6.03% (inactive),19,–,–
Cc1ccc(NC(=O)CSc2nnc(CNC(=O)c3ccco3)o2)cc1,-12.8% (inactive),–,–,–
Cc1ccc(CNC(=O)COc2cccc3c2OC(C)(C)C3)cc1,–,–,10.3 µM (active),–
O=[N+]([O-])c1cccc(S(=O)(=O)N/N=C\c2ccc3c(c2)OCO3)c1,-28.7% (inactive),-21.8,–,–
COc1ccccc1COC(=O)c1ccc(S(=O)(=O)N2CCOCC2)cc1,–,-3.67,–,inactive
O=Cc1ccc(N2N=C(c3ccccc3)CC2c2ccccc2)cc1 (centres undefined),2.28% (inactive),-15.5,–,–
COc1ccc(OC)c(CCNC(=O)Cn2cccc2C(=O)c2ccccc2C)c1,3.63% (inactive),3.16,–,–
O=C(NC(=S)Nc1ccc(S(=O)(=O)Nc2nccs2)cc1)c1ccccc1F,0.875% (inactive),13,–,–
O=C1C=C(N2CCOCC2)c2ccccc2C1=O,–,-6.93,4.11 µM (active),–

SMILES,"lipid storage change, negative = inhibition",cell number change [%],Potency,outcome
O=C(CCl)N1c2ccccc2SCC1c1ccccc1 (centres undefined),–,-4.27,1.03 µM (active),–
N#C/C(=C\c1c(N2CCCCCC2)nc2ccccn2c1=O)C(N)=O,10.3% (inactive),22.6,–,–
COc1ccc(Oc2coc3c(CN4CCOCC4)c(O)ccc3c2=O)cc1,–,10.6,–,inactive
COc1ccc(-n2cccc2/C=C2\C(=N)N3N=C(c4ccco4)SC3=NC2=O)cc1,-14.1% (inactive),-5.47,–,–
COc1ccccc1Nc1ccc([N+](=O)[O-])cn1,3.34% (inactive),25.6,–,–
CCOC(=O)c1c(O)c(O)c(C(=O)OCC)n1-c1ccccc1,-6.73% (inactive),6.34,–,–
CCC(C)(C)NC(=O)CN(Cc1cccs1)C(=O)C(=O)Nc1ccc2c(c1)OCCO2,–,3.41,–,inactive
Cc1ccc(NC(=O)C2CCN(S(C)(=O)=O)CC2)cc1,–,1.04,–,inactive
CCCCCCCCNC(=O)c1cccnc1SCC(=O)Nc1ccc(OC)cc1OC,–,-25.3,20.6 µM (active),–
CC(C)Oc1cccc(C(=O)N2CCCC2)c1,-2.89% (inactive),0.879,–,–
Cn1c(C(=O)O)cc2c(=O)n3ccccc3nc21,-0.14% (inactive),3.26,–,–
CCOc1cc(/C=N/NC(=O)c2cccnc2)ccc1OC(=O)c1ccco1,-11.5% (inactive),-16.1,–,–
OCCN1CCN(CCSc2ccccc2)CC1,1.19% (inactive),0.698,–,–
CCOC(=O)C(NC(=O)N1CCCCC1)(c1ccccc1)C(F)(F)F (centres undefined),-12.7% (inactive),-0.413,–,–
CCn1c(CNc2ccc(C)cc2)nnc1SCC(=O)NCc1ccccc1,17.1% (inactive),-12.4,–,–
COc1ccc(Cl)cc1C(=O)NNC(=O)c1cccnc1,–,–,–,inactive
Cc1ccccc1NC(=O)Cc1nnc(N)s1,0.0585% (inactive),-0.0956,–,–
COc1cc(C2/C(=C(\O)c3ccc4c(c3)CC(C)O4)C(=O)C(=O)N2CC2CCCO2)cc(OC)c1OC (centres undefined),–,-16,1.3 µM (active),–
Clc1ccc(NNc2ccnc3cc(Cl)ccc23)cc1,7.38% (inactive),9.5,–,–
Cc1ccc(-c2nn(C)c(=O)c3ccccc23)cc1CNC(=O)/C=C/c1ccccc1,–,-24.2,–,inactive
O=C(c1cccc(C(=O)N2CCN(c3ccccc3)CC2)c1)N1CCN(c2ccccc2)CC1,12.8% (inactive),-3.1,–,–
Cc1nnc(SCC(=O)NNC(=O)c2ccccc2)n1-c1ccccc1,–,–,–,inactive

SMILES,"lipid storage change, negative = inhibition",cell number change [%],Potency,outcome
O=C(/C=C/c1ccc([N+](=O)[O-])cc1)c1ccco1,1.8% (inactive),-5.18,–,–
Cc1[nH]n(C)c(=O)c1[N+](=O)[O-],17.8% (inactive),4.99,–,–
O=C(Nc1cccc(Cl)c1)c1ccc2c(=O)n3c(nc2c1)CCCCC3,16% (inactive),-6.1,–,–
CCOC(=O)C1CCN(c2ccc([N+](=O)[O-])cc2)CC1,-22.6% (inactive),-12,–,–
CCOc1ccccc1OCCCNCc1ccccc1,26.7% (inactive),2.07,–,–
O=C(Nc1ccc(Oc2ncnc3cc(Cl)ccc23)nc1)Nc1cccc(C(F)(F)F)c1,–,-3.74,–,inactive
CN(C)S(=O)(=O)N(CCN1CCOCC1)Cc1ccccc1F,–,6.57,9.2 µM (active),–
O=C(NCC(=O)N(Cc1ccccc1)C(C(=O)NC1CCCC1)c1ccncc1)c1ccco1 (centres undefined),-5.7% (inactive),-25,–,–
CN(C)S(=O)(=O)c1ccc(C(=O)NCCOc2ccccc2)cc1,–,-3.57,–,inactive
Cc1cccc(N2CCN(C(=O)COc3ccc4c(c3)CCC4)CC2C)c1 (centres undefined),–,-2.19,2.06 µM (active),–
CCc1ccc(NC(=O)Cn2c(=O)n(CCC(=O)NC3CCN(Cc4ccccc4)CC3)c(=O)c3ccccc32)cc1,-8.28% (inactive),3.79,–,–
CCOc1ccc(OCc2ccc(C(=O)Nc3ccc(Cl)cn3)o2)cc1,12.2% (inactive),16.1,–,–
CCn1c(=O)c2cc(C(=O)N(C)CC(OC)OC)sc2c2ccccc21,2.97% (inactive),7.22,–,–
COc1cc(OC)cc(C(=O)OCC(=O)Nc2sccc2C(N)=O)c1,-18.4% (inactive),2.18,–,–
Cc1ccc(C)c(N2CCN(C(=O)Nc3ccc4c(c3)N(C)C(=O)CS4)CC2)c1,6.34% (inactive),-6.47,–,–
CCOc1ccc(-c2ccc(NS(=O)(=O)c3cc([N+](=O)[O-])c(C)c([N+](=O)[O-])c3)cc2)nn1,–,-5.38,23.1 µM (active),–
COC(=O)C1=C(C)N(C)C(=O)NC1c1ccc(C)cc1 (centres undefined),–,-10.6,–,inactive
COc1ccccc1NS(=O)(=O)c1ccc2oc(SCc3ccc(F)cc3)nc2c1,-11.7% (inactive),-19.8,–,–
CC(C)Oc1ccc(C(=O)Nc2ccc3c(c2)n(C)c(=O)n3C)cc1,–,-24.3,18.4 µM (active),–
COc1ccc(-c2noc(CCC(=O)NCc3cccnc3)n2)cc1OC,27.8% (inactive),-15.7,–,–
